High-throughput results (PubChem BioAssay)
Only some compounds are listed: those with a hit (about 5.4% of all), similar ones and a draw of the others.
LASV entry inh: Lassa virus entry inhibition; Lassa virus pseudotype entry inhibition, cell reporter; Potency, µM (highest dose often 37.9 µM), for the others: top-dose activity change, negative = inhibition, hits mostly inhibitors; 1.2% of 300,000 active; AID 540256; calls by dose curve; tested in HEK293 cells; note: nearly all actives have a fitted effect of over 50% in size
MARV entry inh: inhibitors of Marburg virus binding or cell entry; AID 540276; 1.8% of 300,000 active; Potency, µM (series often up to 37.8 µM), inactives show top-dose activity change, negative = inhibition, hits mostly inhibitors; Marburg virus pseudotyped entry inhibition, cell reporter; calls by dose curve; tested in HEK293 cells
Vaccinia mCherry: inhibitors of vaccinia virus infection (mCherry reporter signal). Vaccinia virus mCherry reporter infection, fluorescence. Potency, µM (series often up to 36.5 µM), inactives show at the top dose activity change, negative = inhibition, most hits filed as inhibitors. 0.63% of 310,000 active; calls by dose curve; tested in A549 cells; note: nearly all actives have a fitted effect of over 35% in size
VACV Venus inh: vaccinia inhibition (Venus reporter). Vaccinia virus Venus reporter expression, fluorescence. Potency, µM (top dose mostly 36.5 µM), for the others: at the top dose activity change, negative = inhibition, usual class: inhibitors. 0.46% of 330,000 active; calls by dose curve; tested in A549 cells; note: nearly all actives have a fitted effect of over 30% in size
Sm TGR inh: S. mansoni TGR enzyme inhibition; purified TGR, DTNB reduction, TNB absorbance 405 nm; Potency, µM (titrated, usually from 114 µM), for inactives: top-dose activity change, negative = inhibition, usual class: inhibitors; 3% of 360,000 active; AID 485364; active = well fitted inhibition curve with a large enough effect; inconclusive = small, poorly fitted or top-dose-only effect; inactive = no such curve, though single readings can be large or run the other way; note: nearly all actives have a fitted effect of over 60% in size
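TGR 20 nM + NADPH 100 uM (dispensed conc.), cpd preinc 15 min RT; start with NADPH (500 uM addition) then DTNB (15 mM addition). Kinetic TNB absorbance, 405 nm filter. Four-parameter Hill fit across titration.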
FMDV inh: foot and mouth disease virus antiviral activity. FMDV antiviral cell-based qHTS. Potency, µM (highest dose often 57.9 µM), for the others: at the highest dose activity change, negative = inhibition, hits mostly inhibitors. 1.2% of 410,000 active; calls by dose curve; tested in HEK293T cells; note: read-out not given here; nearly all actives have a fitted effect of over 45% in size
The depositor's hits bear a star; ! = not active in a repeat; [ ] = another dose, or the depositor's remark. % is set by controls: 0 for no effect and ±100 for the full control effect; potency is the fitted concentration of half-maximal effect.

For COCC(C)OC(=O)c1c(N)n(Cc2ccco2)c2nc3ccccc3nc12 (stereo unspecified) the results were LASV entry inh -8%, MARV entry inh 4%, VACV Venus inh 8%, Sm TGR inh 10µM* and FMDV inh -22%.
CCCc1ccc(/C=C2\C(=O)c3ccccc3C(O)=C2C(=O)OCC)cc1 was read as Sm TGR inh 8.9µM*.
For COc1ccc2[nH]c(=O)c(CNc3ccccc3OC)cc2c1 the results were LASV entry inh -20%, MARV entry inh -19%[46.1 µM], Vaccinia mCherry -15%, VACV Venus inh -6%, Sm TGR inh 18µM* and FMDV inh inconclusive.
Screening Cc1cccc(NC(=O)CCCn2c(C)c3cnn(-c4ccccc4)c(=O)c3c2C)c1C returned LASV entry inh 3%[46.1 µM], MARV entry inh 7%[46.1 µM], Vaccinia mCherry -4%, VACV Venus inh 1%, Sm TGR inh -16% and FMDV inh -18%.
For Cc1nn(CCC(=O)Nc2ccc(Cl)cc2)c(C)c1S(=O)(=O)N1CCCCC1 the results were LASV entry inh -1%[46.1 µM], Vaccinia mCherry -14%, VACV Venus inh -17%, Sm TGR inh -5% and FMDV inh -23%.
CCCCCCSc1cc(-c2nc3ccc(C)cn3c2NCc2ccccc2)ccc1OC was read as Vaccinia mCherry -15%, VACV Venus inh -22%, Sm TGR inh 4% and FMDV inh 40µM*!.
Screening CCn1c(C)nc2cc(C(=O)NNC(=O)c3ccc(C)cc3)ccc21 returned Sm TGR inh 2% and FMDV inh 0%.
CSc1nc(NCCN(C)C)c2sc3nc(-c4ccco4)c4c(c3c2n1)CCC4 was read as LASV entry inh -11%, MARV entry inh inconclusive, Vaccinia mCherry inactive, VACV Venus inh -6% and FMDV inh 9%.
For CC1=CC2/C=C(\C)CCC(O)C(O)/C=C/C(=O)C23C(=O)NC(CC(C)C)C3C1C (stereo unspecified) the results were Vaccinia mCherry inconclusive, VACV Venus inh inconclusive, Sm TGR inh 4µM* and FMDV inh 6.3µM*.
`Cc1ccc(S(=O)(=O)c2c(N)n(CCN3CCOCC3)c3nc4ccccc4nc23)cc1C` gave LASV entry inh 0%, MARV entry inh 28%[46.1 µM], Vaccinia mCherry 2%, VACV Venus inh -2%, Sm TGR inh -6% and FMDV inh 17%.
O=C(Nc1ccc2c(c1)OCO2)NC1(C(F)(F)F)Oc2ccccc2O1 was read as LASV entry inh -4%, MARV entry inh 20%, Sm TGR inh 35µM* and FMDV inh 13%.
Cc1ccc(S(=O)(=O)NCC(=O)N(CC(=O)NCc2ccco2)Cc2cccs2)cc1 was read as LASV entry inh -2%, MARV entry inh -14%, Sm TGR inh -36% and FMDV inh 6%.
`COc1ccc(OC)c(C2CC(=O)N3CN(c4ccccc4F)CSC3=C2C#N)c1` (stereo unspecified) gave MARV entry inh -1%, Vaccinia mCherry -2%, VACV Venus inh -16%, Sm TGR inh 16µM* and FMDV inh -2%.
Cc1cccc2c1N[C@H](C)C[C@@H]2C was read as MARV entry inh 7%.
`O=C(C1CCCCC1)N1C[C@H](n2cc(-c3ccc(F)cc3)nn2)[C@H](O)C[C@@H]1c1ccc(Cl)cc1` gave MARV entry inh 3.5µM*.
For COc1ccc(/C(C)=N/Nc2nc(C)cc(-c3ccccc3)n2)cc1 the results were LASV entry inh inconclusive, MARV entry inh 2.5µM*, Vaccinia mCherry inconclusive, VACV Venus inh -29% and FMDV inh inconclusive.
For COC(=O)C(C)Sc1nnc(Cc2cc(=O)[nH]c(=O)[nH]2)n1-c1cc(C)ccc1C (stereo unspecified) the results were Vaccinia mCherry 5%, VACV Venus inh -2%, Sm TGR inh -3% and FMDV inh -15%.
For O=C(Cc1cc(=O)[nH]c(=O)[nH]1)N1CCN(CCO)CC1 the results were Vaccinia mCherry -11%, VACV Venus inh 6%, Sm TGR inh 32µM* and FMDV inh -15%.
Cc1ccc(-c2csc(NC(=O)c3ccc(-c4ccccc4)cc3)n2)o1 was read as Vaccinia mCherry inconclusive, VACV Venus inh -25%, Sm TGR inh 10µM* and FMDV inh -22%.
`O=C1c2cccc(NCCNCCO)c2C(=O)c2cccc(NCCNCCO)c21` gave LASV entry inh inconclusive, MARV entry inh 5µM*, Vaccinia mCherry inconclusive, VACV Venus inh inconclusive and FMDV inh 0%.
`CCOC(=O)C(O)(c1ccc(NC(=S)NC(=O)c2ccc(Cl)cc2Cl)c(C)c1)C(F)(F)F` (stereo unspecified) gave LASV entry inh 10µM*, MARV entry inh inconclusive, Vaccinia mCherry inconclusive, VACV Venus inh inconclusive, Sm TGR inh 1% and FMDV inh inconclusive.
`C/C(CCC12CC3CC(CC(C3)C1)C2)=N\NC(N)=S` gave LASV entry inh inconclusive, MARV entry inh -25%, Vaccinia mCherry 11µM*, VACV Venus inh inconclusive, Sm TGR inh -8% and FMDV inh 0%.
CCCc1nc2oc3c(NCC4CCCO4)ncnc3c2c2c1COC(C)(C)C2 (stereo unspecified) was read as LASV entry inh 10%, MARV entry inh -24%, Sm TGR inh 10% and FMDV inh -22%.
For O=C(C=Cc1ccccc1)c1ccccc1O the results were LASV entry inh -8%[14.3 µM] and MARV entry inh inconclusive.
Screening COCCCN1CN=C(NS(=O)(=O)c2ccc(NC(C)=O)cc2)NC1 returned LASV entry inh -3%[46.1 µM], MARV entry inh inconclusive, Vaccinia mCherry -7%, VACV Venus inh -2%, Sm TGR inh 2% and FMDV inh 2%.
CC(Nc1nc(-c2ccc(F)cc2)cs1)c1nc2cc(Cl)c(Cl)cc2n1CCCO (stereo unspecified) was read as Vaccinia mCherry 10µM*, VACV Venus inh inconclusive and FMDV inh -15%.
CCC(=O)Nc1cc(ON=C(C)C)cc([N+](=O)[O-])c1 was read as LASV entry inh 2%, MARV entry inh inconclusive, Vaccinia mCherry -21%, VACV Venus inh -14%, Sm TGR inh 0% and FMDV inh -24%.
For COc1cc(CCN2C(=O)NC(c3cccc(C(F)(F)F)c3)C(C(C)=O)=C2C)cc(OC)c1OC (stereo unspecified) the results were LASV entry inh 1%[14.3 µM] and MARV entry inh 5%[14.2 µM].
Screening O=C1c2ccccc2S(=O)(=O)N1Cc1nc2ccccc2s1 returned LASV entry inh 1µM*, MARV entry inh inconclusive, Vaccinia mCherry -13%, VACV Venus inh -4%, Sm TGR inh -16% and FMDV inh inconclusive.
Screening O=C(c1ccc2nc(-c3ccco3)c(-c3ccco3)nc2c1)N1CCN(c2ccccc2)CC1 returned LASV entry inh -22%, MARV entry inh 16µM*, Sm TGR inh 35µM* and FMDV inh inconclusive.
Screening O=C(CSc1nc(-c2ccccc2)nc2c1CCCC2)c1ccc(Cl)cc1 returned LASV entry inh 2%[46.1 µM], MARV entry inh -2%[46.1 µM], Vaccinia mCherry -6%, VACV Venus inh -1%, Sm TGR inh 2% and FMDV inh -16%.
